TWEAK Fn14 block: inhibitors of TWEAK-Fn14 signaling, primary screen, luciferase reporter cells, uHTS | TWEAK-stimulated Fn14 reporter cells, luciferase luminescence, 8 h | actives 2% (n = 360,000) | inhibition, % at 10 µM | AID 1159606, 2016; in the data active = inhibition above about 50%
TROY signal inh: inhibitors of TROY-driven NF-kB signaling, primary screen, Q293 LMP1-TROYcd cells, NF-kB luciferase, uHTS. Q293 LMP1-TROYcd NF-kB luciferase reporter, 4 h. inhibition, % at 10 µM. actives 0.98% (n = 360,000). AID 1347056, 2019;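 active = compounds whose plate-normalised and pattern-corrected inhibition of the luciferase reporter signal at the single screening dose is 50% or more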
HIF-2a block: HIF-2a reporter inhibitors, primary screen, luminescence, 786-0 RCC cells; inhibition, % at 18.8 µM; actives 0.72% (n = 360,000); AID 624352, 2012; 786-0 RCC cells HIF-2a reporter, luciferase luminescence, overnight;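 active = inhibition of the luminescence signal of 40% or more relative to plate controls, in a single-dose primary screen at 18.75 µM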
Peg3 promoter: Peg3 promoter-driven luciferase inhibitors, primary screen, cell-based, HeLa, luciferase luminescence. HeLa PEG-Prom luciferase reporter, overnight. inhibition, % at 20 µM. actives 1.7% (n = 360,000). AID 588405, 2011;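 active = inhibition of at least 50% at 20 µM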
CF NFkB inh: inhibitors of PAF-induced NF-kB signaling, primary screen, cell-based, GFP fluorescence, uHTS | actives 0.86% (n = 360,000) | KKLEB NF-kB-GFP reporter, GFP fluorescence overnight | inhibition, % at 5 µM | AID 588850, 2011;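 active = at least 50% inhibition at 5 µM, scaled per plate between neutral and stimulator controls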;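 note: PAF is a Pseudomonas aeruginosa culture filtrate used as stimulus; plate controls were PAF-stimulated DMSO wells for no effect and unstimulated DMSO wells for full effect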
KKLEB cytotox: cytotoxicity in KKLEB CF airway cells, primary screen, cytotoxicity control for CF NF-kB inhibitor project, cell-based, uHTS, fluorescence assay plates | KKLEB CF airway cells viability, ATPlite luminescence, overnight; stronger effect = lower value; cells stimulated with P. aeruginosa culture filtrate | activity change (cytotoxicity), % at 5 µM | actives 0.36% (n = 360,000) | AID 602141, 2011;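 active = corrected activity change at or below -50% at 5 µM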
An asterisk follows results filed as active; . = no result given. The list is not random: actives were taken first. Their share in the collection is about 4%.

SMILES	TWEAK Fn14 block	TROY signal inh	HIF-2a block	Peg3 promoter	CF NFkB inh	KKLEB cytotox
CCCCCOc1ccc(NC2=CC(=O)CCC2)cc1	-11.3	-19.2	-39.6	-4.0	-20.2	15.0
COc1ccc(C(=O)NC(=S)NNC(=O)COc2ccccc2)cc1	62.7*	16.5	15.6	23.4	12.4	10.2
O=C1/C(=C/c2ccccc2F)SC(=S)N1CC(=O)N1CCCCC1c1cccnc1 (stereo not given)	-0.8	17.2	19.6	75.6*	73.8*	-28.4
O=C(NCCCN1CCCC1=O)c1c(O)nc2sccn2c1=O	15.8	-15.8	9.8	4.4	12.4	-8.7
NC(=O)Cn1c(=O)n(CCC(=O)NCCSCc2ccccc2)c(=O)c2ccccc21	17.5	71.0*	10.6	8.9	0.3	-8.9
COc1ccccc1C(=O)NC(=S)N1CCCc2ccccc21	59.4*	48.6	-87.9	-45.4	-4.8	-1.0
C#CCOCCOCCOCCNc1nc(N2CCN(C(=O)[C@H](CCC(=O)O)n3cc([C@@H](N)[C@H](C)CC)nn3)CC2)nc(N2CCN(C(=O)[C@H](CCC(=O)O)n3cc([C@@H](N)CC(N)=O)nn3)CC2)n1	5.1	-23.3	1.3	-5.1	13.0	10.7
CC(=O)Nc1ccc(Nc2cc(-c3ccccc3)nc3ncnn23)cc1	-12.2	2.2	16.8	34.9	-17.5	-1.8
CC(C)(C)OC(=O)NCc1ccc(NC(=O)c2nc[nH]c2C(=O)NCCCCNC(=O)c2[nH]cnc2C(=O)Nc2ccc(CNC(=O)OC(C)(C)C)cc2)cc1	5.2	12.1	1.1	93.3*	76.6*	-33.7
COc1cc(/C=C/C(=O)OCC(=O)NCCc2ccc(S(N)(=O)=O)cc2)ccc1OCC#N	-17.8	-7.9	7.8	7.1	-22.5	11.6
c1ccc(COc2cccc(-c3cc4nc(NCCOc5ccccc5)ccn4n3)c2)cc1	27.1	-7.8	-40.0	17.5	-25.1	13.1
Cc1cc(C)cc(-n2c(N)c(C(=O)Nc3c(C)n(C)n(-c4ccccc4)c3=O)c3nc4ccccc4nc32)c1	22.4	26.6	-6.6	91.4*	14.5	-45.1
COc1cc2sc3ccc(C#CC4(O)CCCCC4)cc3c(=O)c2cc1OC	91.7*	83.9*	-129.7	-19.7	3.5	-35.6
CCNC(=O)C1CCCN(C(=O)c2ccc(OC)c(OC)c2)CC1 (stereo not given)	17.6	6.8	5.5	5.4	0.4	-4.6
O=C(CSC(=S)N1CCCC1)N/N=C/c1c(O)[nH]c(=S)[nH]c1=O	10.2	-7.4	2.4	2.6	-13.2	-9.8
CC(=O)N[C@H]1[C@H](OCc2ccccc2F)O[C@H](COC(C)=O)[C@@H](OC(C)=O)[C@@H]1OC(C)=O	-7.3	-4.0	9.5	7.1	17.0	-3.2
O=C(Nc1ccc(F)cc1)c1nn(-c2ccccc2)c(=O)cc1Cl	55.1*	18.6	39.4	99.4*	7.5	-7.9
CCN(CC)CCN(C(=O)c1ccc2c(c1)CCCC2)c1nc2ccc(F)cc2s1	36.3	54.7*	-105.8	-81.7	3.1	-9.0
COc1ccc(NC(=O)CC(c2ccco2)C(C)C)cc1 (stereo not given)	4.4	1.7	-16.6	-15.0	13.5	0.9
N/C(=N\OC(=O)c1ccccc1Cl)c1ccccc1	42.9	12.9	-248.7	-192.8	8.4	-6.6
CCOc1ccc(NC(=O)NCCCN2CCCC2)cc1	90.3*	-7.3	12.8	3.1	7.0	-7.7
Oc1ccccc1Nc1nc(NCC2CCCO2)c2ccccc2n1 (stereo not given)	38.9	18.4	-16.7	2.9	-6.5	-0.5
CCc1nc2ccccc2c(C(=O)OCC(=O)Nc2cccc(S(=O)(=O)NC3=NCCCCC3)c2)c1C	80.5*	59.9*	6.8	37.1	-3.2	-0.4
COc1cc(C2SCC(=O)N2Cc2ccccc2)cc(OC)c1OC (stereo not given)	-3.0	-3.6	3.9	15.6	0.0	-1.6
